Test results reported in publication PMC11006913.
Changes are numbered by the printed parent chain.

Key:
Test in all cases: PBM; 200 nM protein, PBS
Settings in all cases: dsDNA, one strand shown
SIX6 [1] = target: T1, SIX6 (Homo sapiens, UniProt O95475 114-200, L167I)
T1 sequence: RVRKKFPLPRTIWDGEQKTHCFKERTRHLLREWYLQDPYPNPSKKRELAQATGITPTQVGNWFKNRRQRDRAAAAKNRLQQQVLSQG

SIX6 [2] = target: T2, SIX6 (Homo sapiens, UniProt O95475 114-200, L143V)
T2 sequence: T1 sequence with L30V, I54L

SIX6 [3] = target: T3, SIX6 (Homo sapiens, UniProt O95475 114-200, H141N)
T3 sequence: T1 sequence with H28N, I54L

SIX6 [4] = target: T4, SIX6 (Homo sapiens, UniProt O95475 114-200, T165P)
T4 sequence: T1 sequence with T52P, I54L

SIX6 [5] = target: T5, SIX6 (Homo sapiens, UniProt O95475 114-200, L167M)
T5 sequence: T1 sequence with I54M

SIX6 [6] = target: T6, SIX6 (Homo sapiens, UniProt O95475 114-200, L143M)
T6 sequence: T1 sequence with L30M, I54L

SIX6 [7] = target: T7, SIX6 (Homo sapiens, UniProt O95475 114-200, L143I)
T7 sequence: T1 sequence with L30I, I54L

SIX6 [8] = target: T8, SIX6 (Homo sapiens, UniProt O95475 114-200, T165G)
T8 sequence: T1 sequence with T52G, I54L

SIX6 [9] = target: T9, SIX6 (Homo sapiens, UniProt O95475 114-200, T139Q)
T9 sequence: T1 sequence with T26Q, I54L

SIX6 [10] = target: T10, SIX6 (Homo sapiens, UniProt O95475 114-200, T165A)
T10 sequence: T1 sequence with T52A, I54L

SIX6 [11] = target: T11, SIX6 (Homo sapiens, UniProt O95475 114-200, L167V)
T11 sequence: T1 sequence with I54V

SIX6 [12] = target: T12, SIX6 (Homo sapiens, UniProt O95475 114-200)
T12 sequence: T1 sequence with I54L

SIX6 [13] = target: T13, SIX6 (Homo sapiens, UniProt O95475 114-200, T165I)
T13 sequence: T1 sequence with T52I, I54L

| Sequence | binding signal (SIX6 [1]) | binding signal (SIX6 [2]) | binding signal (SIX6 [3]) | binding signal (SIX6 [4]) | binding signal (SIX6 [5]) | binding signal (SIX6 [6]) | binding signal (SIX6 [7]) | binding signal (SIX6 [8]) | binding signal (SIX6 [9]) | binding signal (SIX6 [10]) | binding signal (SIX6 [11]) | binding signal (SIX6 [12]) | binding signal (SIX6 [13]) |
| --- | --- | --- | --- | --- | --- | --- | --- | --- | --- | --- | --- | --- | --- |
| GCGTATCA | 11.3 upbm affinity estimate (log intensity, higher = more binding, comparable within an allelic series) | 10.2 upbm affinity estimate (log intensity, higher = more binding, comparable within an allelic series) | 11.1 upbm affinity estimate (log intensity, higher = more binding, comparable within an allelic series) | 9.54 upbm affinity estimate (log intensity, higher = more binding, comparable within an allelic series) | 10.5 upbm affinity estimate (log intensity, higher = more binding, comparable within an allelic series) | 11.2 upbm affinity estimate (log intensity, higher = more binding, comparable within an allelic series) | 10.3 upbm affinity estimate (log intensity, higher = more binding, comparable within an allelic series) | 11.3 upbm affinity estimate (log intensity, higher = more binding, comparable within an allelic series) | 11.2 upbm affinity estimate (log intensity, higher = more binding, comparable within an allelic series) | 11.3 upbm affinity estimate (log intensity, higher = more binding, comparable within an allelic series) | 10.9 upbm affinity estimate (log intensity, higher = more binding, comparable within an allelic series) | 11.1 upbm affinity estimate (log intensity, higher = more binding, comparable within an allelic series) | 11.1 upbm affinity estimate (log intensity, higher = more binding, comparable within an allelic series) |
| AAGATATC | 11.2 upbm affinity estimate (log intensity, higher = more binding, comparable within an allelic series) | 10.4 upbm affinity estimate (log intensity, higher = more binding, comparable within an allelic series) | 11.2 upbm affinity estimate (log intensity, higher = more binding, comparable within an allelic series) | 10.1 upbm affinity estimate (log intensity, higher = more binding, comparable within an allelic series) | 10.7 upbm affinity estimate (log intensity, higher = more binding, comparable within an allelic series) | 11 upbm affinity estimate (log intensity, higher = more binding, comparable within an allelic series) | 10.3 upbm affinity estimate (log intensity, higher = more binding, comparable within an allelic series) | 11.1 upbm affinity estimate (log intensity, higher = more binding, comparable within an allelic series) | 11.1 upbm affinity estimate (log intensity, higher = more binding, comparable within an allelic series) | 11 upbm affinity estimate (log intensity, higher = more binding, comparable within an allelic series) | 11 upbm affinity estimate (log intensity, higher = more binding, comparable within an allelic series) | 10.9 upbm affinity estimate (log intensity, higher = more binding, comparable within an allelic series) | 10.9 upbm affinity estimate (log intensity, higher = more binding, comparable within an allelic series) |
| GATGATAC | 11.4 upbm affinity estimate (log intensity, higher = more binding, comparable within an allelic series) | 10.4 upbm affinity estimate (log intensity, higher = more binding, comparable within an allelic series) | 11.3 upbm affinity estimate (log intensity, higher = more binding, comparable within an allelic series) | 9.55 upbm affinity estimate (log intensity, higher = more binding, comparable within an allelic series) | 10.7 upbm affinity estimate (log intensity, higher = more binding, comparable within an allelic series) | 11.1 upbm affinity estimate (log intensity, higher = more binding, comparable within an allelic series) | 10.5 upbm affinity estimate (log intensity, higher = more binding, comparable within an allelic series) | 11.4 upbm affinity estimate (log intensity, higher = more binding, comparable within an allelic series) | 11.3 upbm affinity estimate (log intensity, higher = more binding, comparable within an allelic series) | 11.2 upbm affinity estimate (log intensity, higher = more binding, comparable within an allelic series) | 11.2 upbm affinity estimate (log intensity, higher = more binding, comparable within an allelic series) | 11.1 upbm affinity estimate (log intensity, higher = more binding, comparable within an allelic series) | 11.1 upbm affinity estimate (log intensity, higher = more binding, comparable within an allelic series) |
| ATATCCTA | 10.8 upbm affinity estimate (log intensity, higher = more binding, comparable within an allelic series) | 10.2 upbm affinity estimate (log intensity, higher = more binding, comparable within an allelic series) | 10.8 upbm affinity estimate (log intensity, higher = more binding, comparable within an allelic series) | 9.8 upbm affinity estimate (log intensity, higher = more binding, comparable within an allelic series) | 10.6 upbm affinity estimate (log intensity, higher = more binding, comparable within an allelic series) | 10.7 upbm affinity estimate (log intensity, higher = more binding, comparable within an allelic series) | 10.2 upbm affinity estimate (log intensity, higher = more binding, comparable within an allelic series) | 10.8 upbm affinity estimate (log intensity, higher = more binding, comparable within an allelic series) | 10.9 upbm affinity estimate (log intensity, higher = more binding, comparable within an allelic series) | 10.7 upbm affinity estimate (log intensity, higher = more binding, comparable within an allelic series) | 10.6 upbm affinity estimate (log intensity, higher = more binding, comparable within an allelic series) | 10.7 upbm affinity estimate (log intensity, higher = more binding, comparable within an allelic series) | 10.7 upbm affinity estimate (log intensity, higher = more binding, comparable within an allelic series) |
| TGATACCA | 11.3 upbm affinity estimate (log intensity, higher = more binding, comparable within an allelic series) | 10.5 upbm affinity estimate (log intensity, higher = more binding, comparable within an allelic series) | 11.3 upbm affinity estimate (log intensity, higher = more binding, comparable within an allelic series) | 9.8 upbm affinity estimate (log intensity, higher = more binding, comparable within an allelic series) | 10.7 upbm affinity estimate (log intensity, higher = more binding, comparable within an allelic series) | 11 upbm affinity estimate (log intensity, higher = more binding, comparable within an allelic series) | 10.6 upbm affinity estimate (log intensity, higher = more binding, comparable within an allelic series) | 11.5 upbm affinity estimate (log intensity, higher = more binding, comparable within an allelic series) | 11.3 upbm affinity estimate (log intensity, higher = more binding, comparable within an allelic series) | 11.4 upbm affinity estimate (log intensity, higher = more binding, comparable within an allelic series) | 11.1 upbm affinity estimate (log intensity, higher = more binding, comparable within an allelic series) | 11.2 upbm affinity estimate (log intensity, higher = more binding, comparable within an allelic series) | 11.1 upbm affinity estimate (log intensity, higher = more binding, comparable within an allelic series) |
| CGCGCCGC | 9.05 upbm affinity estimate (log intensity, higher = more binding, comparable within an allelic series) | 9.06 upbm affinity estimate (log intensity, higher = more binding, comparable within an allelic series) | 9.06 upbm affinity estimate (log intensity, higher = more binding, comparable within an allelic series) | 9.04 upbm affinity estimate (log intensity, higher = more binding, comparable within an allelic series) | 9.05 upbm affinity estimate (log intensity, higher = more binding, comparable within an allelic series) | 9.02 upbm affinity estimate (log intensity, higher = more binding, comparable within an allelic series) | 9.02 upbm affinity estimate (log intensity, higher = more binding, comparable within an allelic series) | 9.01 upbm affinity estimate (log intensity, higher = more binding, comparable within an allelic series) | 9.07 upbm affinity estimate (log intensity, higher = more binding, comparable within an allelic series) | 9.12 upbm affinity estimate (log intensity, higher = more binding, comparable within an allelic series) | 9.02 upbm affinity estimate (log intensity, higher = more binding, comparable within an allelic series) | 9.09 upbm affinity estimate (log intensity, higher = more binding, comparable within an allelic series) | 9.04 upbm affinity estimate (log intensity, higher = more binding, comparable within an allelic series) |
